About 1,900 (0.58%) of roughly 330,000 compounds were called active. Not shown: some 4% with an inconclusive outcome. These entries were drawn from the full list. Results with a measured potency or affinity are listed apart. Values without a mark were called inactive. Rule as the data show it: inconclusive = inhibition above about 70% without an active follow-up result; inactive = below that.
Experiment: M. tuberculosis growth inhibition, HTS (AID 449762);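 also: bacterial growth assessed after seven days of incubation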
Conditions: M. tuberculosis H37Rv growth inhibition, 7H9 media; at 25 µM; active compounds read high

In order of rising inhibition:
1. Cc1nc(N2CCOCC2)c2oc3ccccc3c2n1  -22.1%
2. Cc1c(S(=O)(=O)N2CCCCC2)c(=O)n(C)c(=O)n1C  -9.81%
3. Cc1cc2occ(CC(=O)NC3(C)CCS(=O)(=O)C3)c2cc1C (configuration not stated)  -9.66%
4. O=C(C(c1ccccc1)c1ccccc1)N1CCN(CCN2C(=O)c3cccc4cccc(c34)C2=O)CC1  -9.17%
5. CCN1C(=NCCc2ccc([N+](=O)[O-])cc2)N[C@@H](c2ccccc2)[C@H](C(=O)OC)[C@H]1C  -8.81%
6. Cn1cc(C(=O)c2cccc(Cl)c2Cl)cc1C#N  -7.62%
7. N#Cc1ccc(OCC(=O)Nc2cccc(S(=O)(=O)NC3=NCCCCC3)c2)cc1  -7.44%
8. CCn1c(SCC(=O)N2CCCCC2C)nnc1-c1ccco1 (configuration not stated)  -6.38%
9. CCN1CCN(C(c2cc(OC)c(OC)c(OC)c2)c2nnnn2C(C)C)CC1 (configuration not stated)  -6.3%
10. COc1cc(OC)cc(C(=O)N[C@H](C(=O)OCC(=O)c2c[nH]c3ccccc23)C(C)C)c1  -5.93%
11. COc1cccc(-c2nc(CS(=O)(=O)CC(=O)Nc3ccccc3Br)c(C)o2)c1  -5.15%
12. CC(C)(C)C(=O)N1CCN(CCN2C(=O)c3cccc4cccc(c34)C2=O)CC1  -4.28%
13. CCOC(=O)c1c(NC(=O)c2cc3n(n2)C(C(F)(F)F)CC(c2ccccc2)N3)sc(C)c1C (configuration not stated)  -4.24%
14. Cc1cc(C)n(Cc2ccc(C(=O)NN)o2)n1  -3.98%
15. COC(=O)c1ccc(N2CCN(c3ccccc3)CC2)nc1  -3.88%
16. CCOc1ccc(CNc2ccc3c(c2)ncn3C(C)(C)C)cc1  -2.96%
17. Cc1ccc2cc(C)c(N3CCC(C)CC3)nc2c1  -2.14%
18. Cc1ccc([N+](=O)[O-])cc1N(CC(=O)NC1CCCC1)S(C)(=O)=O  -1.93%
19. CN1CCN(S(=O)(=O)c2ccc(SCCOc3ccc(Cl)cc3)nc2)CC1  -1.28%
20. CN1CCN(S(=O)(=O)c2ccc(SCCOc3ccccc3)nc2)CC1  -0.98%
21. CN1C(=O)N(C)C2(c3ccccc3)N(C(C)(C)C)C(=O)NC12c1ccccc1 (configuration not stated)  -0.92%
22. CCN1C(=NCCc2cccnc2)N[C@@H](c2ccccc2)[C@H](C(=O)OC)[C@H]1C  -0.82%
23. CC(C)[C@H](NC(=O)c1ccccc1F)C(=O)Nc1nc2c(s1)CCCC2  -0.81%
24. FC(F)(F)c1ccc(-n2cnc3ccccc32)nc1  -0.78%
25. COc1ccc(Nc2oc(-c3ccccc3)nc2C#N)cc1  -0.48%
26. Cc1ccc2c(c1)C1C[N+](C)(CC(=O)c3ccccc3)CCC1N2C(=O)c1ccccc1Cl (configuration not stated)  -0.23%
27. COc1cc2c(cc1OC)CN(CCOc1ccc(Br)cc1)CC2  -0.08%
28. CN(Cc1ccc(Cl)s1)C(=O)CNC(=O)CNC(=O)c1ccc(Cl)cc1Cl  0.015%
29. Cc1ccc(-c2noc(C3CCCN(C(=O)c4ccc(Cl)cc4)C3)n2)o1 (configuration not stated)  0.38%
30. Cc1ccc2cc(C)c(N3CCN(c4ccc(F)cc4)CC3)nc2c1  0.67%
31. COc1ccc(C)cc1NS(=O)(=O)c1ccc(NC(=O)CN(c2cc([N+](=O)[O-])ccc2C)S(C)(=O)=O)cc1  0.68%
32. COc1cccc(C(=O)NNC2=C(C(=O)C(F)(F)F)CCC2)c1  0.71%
33. Cc1c(Nc2nc(-c3ccccc3)cs2)c(=O)n(-c2ccccc2)n1C  0.86%
34. Cc1cccc2cc(/C=N/NC(=O)[C@H]3C[C@@H]3c3ccccc3)c(Cl)nc12  1.65%
35. CN(Cc1ccc(Cl)s1)C(=O)CSc1nnc(C2CC2)n1C1CC1  2.1%
36. CC(C)(C)n1nnnc1C(c1cccc(C(F)(F)F)c1)N1CCC(O)CC1 (configuration not stated)  2.3%
37. Cc1ccc(-c2noc(C3CCCN(C(=O)c4ccccc4)C3)n2)o1 (configuration not stated)  2.39%
38. Cc1cccc(NN=C2c3ccccc3-c3ccccc32)c1  3.47%
39. Cc1nn(C)c(C)c1C1C(C#N)=C(N)Oc2n[nH]c(C)c21 (configuration not stated)  4.26%
40. CC(C)c1ccc(CNc2c([N+](=O)[O-])c(=O)oc3ccccc23)cc1  4.35%
41. C=C1SC(Nc2c(C)cc(C)cc2C)=NC12CCCCC2  4.72%
42. O=C(Nc1cccc(S(=O)(=O)NC2=NCCCCC2)c1)c1cc(-c2ccccc2)nc2ccccc12  4.99%
43. Cc1cc(C)n2cc(-c3ccc(Cl)cc3)c(C(=O)O)c2n1  5.32%
44. CN(C)c1ccc(CNc2ccc3c(c2)ncn3C(C)(C)C)cc1  8.27%
45. O=C(OCC#CCSc1nnc(-c2cccc3ccccc23)o1)c1ccc2ccccc2c1  8.92%
46. Oc1ccc(Nc2nc(-c3ccccc3)nc3ccccc23)cc1  10.3%
47. COC(=O)COc1cc(=O)oc2ccc(NS(=O)(=O)c3ccccc3)cc12  11.6%
48. CCOC(=O)C1CCN(c2nc(C)nc3c2oc2ccccc23)CC1  13.6%
49. O=C(O)c1cc(NN=C2c3ccccc3-c3ccccc32)ccc1Cl  14%
50. COc1ccc(-n2c(COc3ccc4c(c3)OCO4)nnc2SCC(=O)O)cc1  14.8%
51. Cc1ccc2c(c1)C1C[N+](C)(CC(=O)Nc3ccccc3Cl)CCC1N2C(=O)c1ccccc1Cl (configuration not stated)  21.9%
52. O=C(N/N=C/c1cc2ccccc2nc1Cl)[C@H]1C[C@@H]1c1ccccc1  22.8%
53. O=C(COc1ccc(Cl)cc1Cl)Nc1ccc(-c2ccc(N3CCOCC3)nn2)cc1  27.4%
54. O=C(OCC#CCSc1nnc(-c2cccc3ccccc23)o1)c1cc2ccccc2o1  36.1%
55. CCOc1ccc(C2CC(c3ccc(CC)cc3)Nc3nc(N)nn32)cc1 (configuration not stated)  53.9%
56. COc1ccc(C(=O)CCN2CCc3cc(OC)c(OC)cc3C2)cc1  68.3%
57. Cc1cc(N2CCCCC2)n2ncc(-c3ccc(Cl)cc3)c2n1  94.8%
